# Experimental data taken from PubChem BioAssay (NCATS).
# “And” between values parts separate entries of the source, which are not always exact repeats. Equal values may be shown once. Inconclusive results are not listed. A call without a number means that no potency is given here. More than one record can exist for a structure, and the calls need not agree. The source made the active and inactive calls. The call rests on the fitted dose curve; in most records, active means well fitted inhibition curve with a large enough effect; inconclusive means small, poorly fitted or top-dose-only effect; inactive means no such curve, though single readings can be large or run the other way.
# Molecular target: M-phase phosphoprotein 8 (Homo sapiens) (UniProt Q99549)
# Sequence (Q99549 whole entry, looked up): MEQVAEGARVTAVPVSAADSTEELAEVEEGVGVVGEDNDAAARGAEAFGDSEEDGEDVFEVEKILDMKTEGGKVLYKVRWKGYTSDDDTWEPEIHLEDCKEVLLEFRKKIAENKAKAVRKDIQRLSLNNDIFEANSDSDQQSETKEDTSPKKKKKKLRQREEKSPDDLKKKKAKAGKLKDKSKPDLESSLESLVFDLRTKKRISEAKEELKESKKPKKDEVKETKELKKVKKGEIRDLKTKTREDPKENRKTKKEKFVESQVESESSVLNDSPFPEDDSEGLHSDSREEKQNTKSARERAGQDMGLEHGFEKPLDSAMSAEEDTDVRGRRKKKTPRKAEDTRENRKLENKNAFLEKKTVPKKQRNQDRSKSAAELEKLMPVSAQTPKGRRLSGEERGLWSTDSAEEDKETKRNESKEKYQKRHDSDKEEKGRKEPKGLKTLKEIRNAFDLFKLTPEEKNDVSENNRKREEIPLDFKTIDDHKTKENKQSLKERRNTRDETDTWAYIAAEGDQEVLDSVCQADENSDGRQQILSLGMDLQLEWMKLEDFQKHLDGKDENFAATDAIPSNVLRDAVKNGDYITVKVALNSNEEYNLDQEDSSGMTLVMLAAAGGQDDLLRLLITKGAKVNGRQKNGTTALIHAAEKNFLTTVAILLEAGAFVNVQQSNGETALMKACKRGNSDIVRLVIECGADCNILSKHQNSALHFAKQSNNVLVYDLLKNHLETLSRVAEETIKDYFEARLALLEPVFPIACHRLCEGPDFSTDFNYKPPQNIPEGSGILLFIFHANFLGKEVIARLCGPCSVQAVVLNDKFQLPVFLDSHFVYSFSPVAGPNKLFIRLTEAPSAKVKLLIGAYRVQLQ
# Assay: qHTS Validation Assay for Inhibitors for MPP8 Chromodomain Interactions with Methylated Histone Tails (AID 488949); further: nearly all actives have a fitted effect of over 55% in size
# Conditions: AlphaScreen MPP8 binding to H3K9me3 peptide; series mostly up to 57.1 µM
# Text: As our understanding of epigenetics expands, it is becoming clear that players in this field are potential targets for drug development. This area of epigenetic therapy has established applications for the treatment of cancer and neurological diseases. We have been involved in this field for a number of years and have performed high-throughput screens to identify the first small molecule inhibitors of protein methyltransferases. These methyltransferases target multiple substrates, and thus regulate many arms of an epigenetic pathway. The methylation of different substrates often generates docking sites for effector proteins that harbor binding domains (chromo, tudor, PHD, MBT and ANK repeats). It has been proposed that the binding sites generated for different proteins by these post-translational modifcations mediate downstream effects on chromatin. Consistent with this theory, di- and tri-methylation of histone H3K9 facilitates the binding of heterochromatin protein HP1. The HP1 protein harbors a chromodomain that is responsible for the methyl-dependent interaction between HP1 and lysine 9 of histone H3. HP1 was first described in flies as a heterochromatin associated protein that can regulate gene silencing. It harbors a chromodomain that binds H3K9me3. In addition, it harbors a chromoshadow domain that interacts with a large number of proteins that are involved in heterochromatin formation and gene repression. There are three highly related HP1 isoforms. All three variants are associated with pericentric heterochromatin and it is not clear whether they have specific or redundant functions. MPP8 is also involved in the repression of gene in euchromatic regions (unpublished data) and like HP1 its chromodomain binds H3K9me3. MPP8 harbors an ankyrin repeat region that is likely involved in binding and recruiting interacting proteins with transcriptional repressive function, much like the chromoshadow domain of HP1 does. We hypothesize that by inhibiting specific protein-protein interactions we will be able to develop compounds that block a single arm of an epigenetic pathway. The specificity attained by blocking a single protein-protein interaction will be far greater than that attained by blocking the enzyme that regulates one of many interactions. Low-affinity protein-protein interactions (Kd in the single- to double-digit micromolar range) such as those discussed here have been very difficult to assay by traditional techniques such as fluorescence polarization or fluorescence resonance energy transfer. We have developed a sensitive chemiluminescence-based assay (Quinn, et al. 2009), which serves as the starting point for this project. The following is a validation assay to identify lead compounds that can block methyl-dependent protein-protein interactions (specifically MPP8), which can be used as probes to analyze these methyl-driven interactions and perhaps even developed into targeted epigenetic therapies. Assay Provider: Mark T. Bedford, MD Anderson Screening Center PI: Austin, C.P. Screening Center: NIH Chemical Genomics Center [NCGC]
# To each well, 2 uL of MPP8 protein (final 50 nM) and 1 uL biotinylated histone peptide trimethylated at Lys9 [b-H3(1-18)K9me3] (final 50 nM) was added in 1x PBS buffer, pH 7.4, containing 0.01% Tween-20 using a nanoliter dispenser. Formation of a protein-peptide complex proceeded at room temperature for 30 min. A Kalypsys pin-tool was employed to transfer 23 nL of library compound solution in DMSO to each well. Aurintricarboxylic acid (ATA) was used as an intraplate control with a 12-point titration in duplicate. Following a 30 min incubation of the protein-peptide complex with compounds at room temperature, a mixture of 40 ug/mL each streptavidin-coated donor and nickel chelate acceptor AlphaScreen beads (final 10 ug/mL) was added in a 1 uL dispense for a final volume of 4 uL. Plates were incubated protected from the light for 30 min at room temperature. […]
# Potency means the concentration at half of the fitted maximal effect.
row,SMILES,Potency
1,CCOC(=O)N1CCN(/[N+]([O-])=N/Oc2ccc([N+](=O)[O-])cc2[N+](=O)[O-])CC1,inactive
2,OCC1O[C@H]([S-])[C@H](O)[C@@H](O)[C@@H]1O.[Au+] (stereo not given in full),1.5 µM (active)
3,N[C@@H](CC(=O)O)C(=O)O,inactive
4,NCCCS(=O)(=O)O,inactive
5,OCC1O[C@H](O)C(Cl)C(O)C1O (stereo not given in full),inactive
6,CCN1/C(=C/C(C)=O)Sc2ccc(OC)cc21,inactive
7,O=C(O)[C@@H]1C[C@H](C(=O)O)N1,inactive
8,CCCCCC(O)c1cccc(OCc2ccc3ccccc3n2)c1 (stereo not given),inactive
9,O=C(O)/C=C/C(O)c1ccc(Cl)cc1 (stereo not given),inactive
10,N#C/C(=C\c1ccc(O)c(O)c1)C(=O)NCCCc1ccccc1,7.08 µM (active) and 8.44 µM (active)
11,C[C@@H](NC(=O)/C(C#N)=C/c1ccc(O)c(O)c1)c1ccccc1,10 µM (active)
12,CCCCCCCCCCCCCCCCCC(=O)NCC(COP(=O)([O-])OCC[N+](C)(C)C)OCC (stereo not given),inactive
13,COc1cc(SC)ccc1C(=O)N1CCC(Cc2ccccc2)CC1,inactive
14,O=[N+]([O-])c1ccc(CSc2ncnc3c2ncn3[C@@H]2O[C@H](CO)[C@@H](O)[C@H]2O)cc1,inactive
15,COC(=O)c1c(C)[nH]c(C)c1C(=O)c1ccccc1Cc1ccccc1,39.8 µM (active) and inactive
16,Cn1ncc(S(=O)(=O)Cc2ccccc2)c(Br)c1=O,inactive
17,Oc1ccc(C2CNCc3sccc32)cc1O (stereo not given),inactive
18,C=CC(N)CCC(=O)O (stereo not given),inactive
19,CN1CCC[C@H]1c1cccnc1,inactive
20,NCCCCCCCCCCN,inactive

row,SMILES,Potency
1,CN1CC(=O)N/C1=N/C(=O)Nc1cccc(Cl)c1,inactive
2,CO/S(=N\S(=O)(=O)c1ccc(Cl)cc1)c1ccc([N+](=O)[O-])cc1 (stereo not given),inactive
3,CCCCCCCCCCCCCCCCCCNC(=O)OCC(COP(=O)([O-])OCC[n+]1ccsc1)OC (stereo not given),inactive
4,O=c1[nH]c2cc(Cl)c(Cl)cc2[nH]c1=O,inactive
5,S=C(S)OC1CC2CC1C1CCCC21 (stereo not given),inactive
6,CCCCN1CCC(n2c(=O)[nH]c3ccccc32)CC1,inactive
7,O=C(O)CC1CCCc2ccccc2C1O (stereo not given),inactive
8,NC(=S)c1ccc[n+]([C@@H]2O[C@@H](COP(=O)([O-])OP(=O)(O)OC[C@H]3O[C@@H](n4cnc5c(N)ncnc54)[C@H](OP(=O)(O)O)[C@@H]3O)C(O)C2O)c1 (stereo not given in full),inactive
9,CO/N=C(\C(=O)N[C@@H]1C(=O)N2C(C(=O)O)=C(COC(C)=O)CS[C@H]12)c1csc(N)n1,inactive
10,Nc1ccn([C@@H]2O[C@H](CO)[C@@H](O)[C@@H]2O)c(=O)n1,inactive
11,CN(C)CCC(c1ccc(Cl)cc1)c1ccccn1 (stereo not given),inactive
12,Fc1ccc(C(OCCCc2cnc[nH]2)c2ccc(F)cc2)cc1,50.1 µM (active)
13,NC[C@H]1O[C@@H](n2cnc3c(N)ncnc32)[C@H](O)[C@@H]1O,inactive
14,Cn1cc(C2=C(c3ccc(Cl)cc3Cl)C(=O)NC2=O)c2ccccc21,inactive
15,CCCCCCCCCCCCCCCC(=O)NCC(COP(=O)([O-])OCC[N+](C)(C)C)OCC (stereo not given),inactive
16,CCNC(=O)[C@H]1O[C@@H](n2cnc3c(N)nc(NCCc4ccc(CCC(=O)O)cc4)nc32)[C@H](O)[C@@H]1O,inactive
17,OC[C@H]1O[C@@H](n2cnc3c(Nc4ccccc4)ncnc32)[C@H](O)[C@@H]1O,inactive
18,Nc1nc(Cl)nc2c1ncn2[C@@H]1O[C@H](COP(=O)(O)OP(=O)(O)OP(=O)(O)O)[C@@H](O)[C@H]1O,inactive
19,NCCSSCCN,79.4 µM (active) and inactive
20,CCCCC#Cc1nc(NC)c2ncn([C@@H]3O[C@H](CO)[C@@H](O)[C@H]3O)c2n1,inactive
